# Among all 340,000 compounds or so, about 8,500 (2.5%) were called active. For the sample, actives were picked, then their nearest neighbours and some compounds at random. Unmarked numbers belong to inactive results.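 How the source made its calls: active means melting temperature shift of at least 10% of the positive control shift, at one fixed dose; inactive means the rest.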
# Test system: Glutamate receptor ionotropic, NMDA 3A (GRIN3A) ligand-binding domain
# Test: NR3A LBD thermal stabilization by compounds – biophysical, differential scanning fluorimetry, uHTS, primary screen (AID 1259313)
# Conditions: at 25 µM, active compounds read high, 0% = protein alone, 100% = glycine-bound protein
row,Structure (SMILES),Tm shift relative to glycine control
1,Cc1ccc(C(=O)Nc2ccccc2-c2ccccc2)cc1S(=O)(=O)Nc1ccccc1,9.58%
2,Cc1nonc1C(=O)N/N=C/c1ccc(O)cc1,-3.82%
3,Cc1ccccc1Nc1nnc(SCC(=O)c2cc3ccccc3o2)s1,-23.4%
4,COc1cccc2c1C(=O)c1c(O)c3c(c(O)c1C2=O)CC(O)(C(C)=NNC(=O)c1ccc(Cl)c(Cl)c1)CC3OC1CC(N)C(O)C(C)O1 (stereo not given),-18.1%
5,COc1c(C)c2c(c(O)c1C/C=C(\C)CCC(=O)O)C(=O)OC2,0.8%
6,CNC(=O)c1sc(Nc2ccc(OCc3ccccc3)cc2)nc1C,33.7% (active)
7,CSc1ncccc1C(=O)Nc1nc2ccc(F)cc2s1,11.6% (active)
8,COC(=O)c1cc(Oc2ccc(S(=O)(=O)N3CCOCC3)cc2[N+](=O)[O-])cc(C(=O)OC)c1,0.08%
9,Cc1ccc(S(=O)(=O)NCCc2nnc3ccc(SCc4cccnc4)nn23)cc1,-2.44%
10,COC(CNC(=O)Cn1ncc2ccsc2c1=O)OC,-0.44%
11,Cc1ccc(C)c(NC(=S)NNC(=S)Nc2ccc(C(C)C)cc2)c1,12.8% (active)
12,NS(=O)(=O)c1cc(C(=O)NCCOc2ccccc2)c(Cl)cc1Cl,-0.6%
13,O=C(O)c1ccc(/C=N/NC(=O)c2ccc(Br)cc2)cc1,-0.55%
14,COc1cccc(CN(C)CC(O)COC(c2ccccc2)c2ccccc2C)c1 (stereo not given),-2.39%
15,Cc1ccc(NC(=O)CN2CCC3(O)CCCCC3C2c2ccc3c(c2)OCO3)c(C)c1 (stereo not given),1.39%
16,Cc1nc2ccccn2c(=O)c1NC(=O)c1cccs1,2.62%
17,COc1ccc(CNC(=O)c2ccc(Br)s2)cc1OC,1.11%
18,O=C(/C=C\NCC(=O)c1ccccc1)c1ccccc1,12.7% (active)
19,CC(=O)N(CN1C(=O)C2C3C=CC(C3)C2C1=O)c1cccc(Cl)c1 (stereo not given),-2.44%
20,CC(C)(C)C1CCC(=NNC(=O)c2cc(-c3ccccc3)n[nH]2)CC1 (stereo not given),-5.15%
21,COc1ccc(CNC(=O)C[C@H]2C[C@H](C(=O)N3CCOCC3)[C@@]3(CCC4CCCC4)c4[nH]c5ccc(Cl)cc5c4CCN3C2=O)cc1OC,10% (active)
22,COC(C(=O)NCc1ccccc1C)c1ccccc1 (stereo not given),-0.62%
23,Oc1cccc2ccc(/C=C/c3ccc(Br)s3)nc12,27.9% (active)
24,CCN(c1ccccc1)S(=O)(=O)c1ccc(OCC(=O)N2CCCC2)cc1,-0.92%
25,O=C(NCCOc1ccccc1Cl)C(=O)Nc1ccccc1,-4.63%
26,O=C(COC(=O)Cn1cnc2ccccc21)Nc1cccc2c1C(=O)c1ccccc1C2=O,-5.74%
27,CN(Cc1ccco1)S(=O)(=O)c1nnc(NC(=O)c2ccccc2)s1,-1.03%

row,Structure (SMILES),Tm shift relative to glycine control
1,CC(=O)c1ccc(S(=O)(=O)NC2CC(=O)N(c3ccc4c(c3)OCCO4)C2)cc1 (stereo not given),15.5% (active)
2,CC(=O)c1c(Nc2ccccc2)sc(C(=O)c2ccccc2)c1C,13.4% (active)
3,CCC1([N+](=O)[O-])COC(c2ccc(C)cc2)OC1 (stereo not given),-10.1%
4,COC1=CC(=O)OC(c2ccc(OC)cc2)C1 (stereo not given),3.44%
5,COc1ccc(CN2CC(C(=O)NC3CCCCC3)CC2=O)cc1 (stereo not given),2.45%
6,Cc1ccc(C(=O)/C=C/c2c(C)nn(-c3ccccc3)c2Cl)cc1,-10.2%
7,CCOc1cc(NS(=O)(=O)c2ccc(OC)cc2)c(OCC)cc1NC(C)=O,1.23%
8,CCOC(=O)c1c(C)[nH]c(C2=NNC(=NC(C)COC)SC2)c1C (stereo not given),-1.92%
9,Cc1ccc(Br)c(NS(=O)(=O)c2cccc(C(=O)N3CCNC(=O)C3)c2)c1,-2.24%
10,O=C(CN1CCN(C(=S)NC2CCCC2)CC1)Nc1ccc(Oc2ccccc2)cc1,-2.87%
11,Cc1cccc(NC(=O)Nc2ccc3c(c2)OCO3)n1,-1.41%
12,COc1cccc(CC2(CO)CCCN(CC3=Cc4cc(OC)ccc4OC3)C2)c1 (stereo not given),-4.46%
13,O=C(N/N=C/c1cccc(OCc2ccccc2)c1)c1ccc(Br)o1,-4.34%
14,COc1ccc2nc(Nc3nc4ccc(NC(C)=O)cc4s3)sc2c1,25.2% (active)
15,CCCc1cc(C(=O)Nc2ccc(Cl)cn2)cs1,0.69%
16,C=CCn1c(SCc2ccc(Cl)c(Cl)c2)nnc1C(CO)NC(=O)c1ccc(OC)cc1 (stereo not given),-6.08%
17,O=C(c1ccccc1)C(Cn1cncn1)C(Sc1ccccc1)c1ccccc1 (stereo not given),0.35%
18,Cc1cc(=O)oc2c1ccc1ccccc12,0.49%
19,CCOC(=O)CCc1c(C)c2ccc(OCc3nn[nH]n3)c(C)c2oc1=O,-2.57%
20,CC(=O)CSc1nnc(CSc2ncccn2)n1C1CCCCC1,-1.13%
21,C[C@H](OC(=O)n1ccnc1)[C@@H]1O[C@@]2(C)CCC[C@@H]1O2,-0.49%
22,COc1ccc(CCNC(=O)COC(=O)c2ccc[nH]c2=O)cc1,-2.27%
23,CCn1c(=S)sc2c(=O)n(CC(=O)Nc3cccc(Br)c3)c(C)nc21,19% (active)
24,CCOC(=O)C[C@H]1c2ccc(C(F)(F)F)cc2S(=O)(=O)N1c1ccccc1,-5.05%
25,CCOC(=O)c1nn(-c2ccccc2F)c2nc(Nc3ccccc3)cc(=O)n12,0.55%
26,O=C(Nc1ccc2c(c1)CCC2)c1cccc(S(=O)(=O)N2CCN(c3ccc(F)cc3)CC2)c1,2.49%
27,CCC(CC)C(=O)Nc1cccc(C(=O)N2CCCC2)c1,-2.45%

row,Structure (SMILES),Tm shift relative to glycine control
1,O=C(Nc1cccc(-c2cccc(Cl)c2)c1)C1CCN(C2CCC2)CC1,-0.08%
2,Cc1ccc(SCc2c(C(=O)N/N=C/C3CC=CCC3)nnn2-c2nonc2N)cc1 (stereo not given),85.4% (active)
3,CCc1cc(=O)oc2cc(C)cc(OCC(=O)N3CCC[C@@H]3C(=O)O)c12,-2.37%
4,O=C(NCCc1c[nH]c2ccc(Cl)cc12)c1ccc([N+](=O)[O-])cc1,17.5% (active)
5,COc1ccc(Nc2ccc3ccccc3c2)cc1,1.95%
6,C=CCc1cccc2cc(C(=O)N3CCN(C(=O)OCC)CC3)c(=O)oc12,-2.65%
7,COCCN1C2=C(COC(C)(C)C2)C(=S)NC1c1ccccc1 (stereo not given),-0.64%
8,Cc1cc2c(=O)n(C)c(SCC(=O)c3cc4ccccc4o3)nc2s1,-0.65%
9,S=C(Nc1cccc(Cl)c1)Nc1ccc2cn[nH]c2c1,13% (active)
10,CCCOC(=O)c1ccc(N2C(=O)c3ccccc3C2=O)cc1,-1.6%
11,COc1cc(OC)c(C(=O)NNC(=O)c2ccccc2-n2cccc2)cc1OC,-0.41%
12,CCOC(=O)CCP(=O)(O)C(O)(c1ccccc1)c1ccccc1,-1.33%
13,CC(Oc1ccccc1[N+](=O)[O-])C(=O)N/N=C/c1ccoc1 (stereo not given),-0.52%
14,CC1CN(S(=O)(=O)c2ccc(C(=O)Nc3sccc3C(N)=O)cc2)CC(C)O1 (stereo not given),-4.29%
15,O=S(=O)(Nc1ncnc2sccc12)c1cccc(F)c1,-0.96%
16,CC1CN(/C=C/C(=O)C(F)(F)F)CC(C)O1 (stereo not given),0.33%
17,CC(C)(C)N(CC#CCC(O)(c1ccccc1)C1CCCC1)CCO (stereo not given),14.9% (active)
18,O=C(CSc1ccccc1)Nc1ccc(C(=O)Nc2cccc(O)c2)cc1,29.4% (active)
19,COC(=O)c1c(NC(=O)CN(c2ccc(C)c(C)c2)S(C)(=O)=O)sc2c1CCCC2,-7.55%
20,COc1ccc(S(=O)(=O)N2CCN(C(=O)N(C)C)C2C)cc1 (stereo not given),-2.39%
21,COc1cc(CN(C)Cc2nc3cc(C(F)(F)F)ccc3c(=O)[nH]2)ccc1OC(F)F,0.52%
22,Cc1ccc(C)c(NC(=O)COC(=O)c2nn(C)c(=O)c3ccccc23)c1,0.34%
23,O=C(Nc1ccc(Cl)cc1)N1CCc2[nH]c3ccccc3c2C1,250% (active)
24,COc1ccc(Cn2c(=S)[nH]c3cc(C(=O)N4CCCCC4)ccc3c2=O)cc1,0.18%
25,Cc1ccc(-c2nnc(SCC(=O)N/N=C/c3cccs3)n2-c2ccc(C)cc2)cc1,-6.78%
26,Cc1ccc(-c2cc(=O)[nH]c(NCc3ccccc3)n2)cc1,-1.01%

# From PubChem BioAssay AID1259313 (Sanford-Burnham Center for Chemical Genomics, 2017)
